# Assay results published in PubChem BioAssay (NCI).
# Compounds without any hit were thinned out: in the full panel of roughly 83,000, 20% have a hit.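 Growth was measured after 48 h exposure to one concentration of compound in 96-well plates. Values under 10 count as active.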 Unmarked numbers belong to inactive results. The source made the active and inactive calls.
# Tests used:
# Experiment in all cases: NCI-60 one-dose screen, 48 h (100 = growth as untreated, 0 = no growth, -100 = all killed)
# HOP-92 NSCLC = settings: 10 µM unless noted
# NCI-H522 lung = settings: 10 µM unless noted
# HT29 colon = settings: 10 µM unless noted
# SNB-75 CNS = settings: 10 µM unless noted
# SNB-19 CNS = settings: 10 µM unless noted
# UO-31 renal = settings: 10 µM unless noted
# ACHN renal = settings: 10 µM unless noted
# CAKI-1 renal = settings: 10 µM unless noted
# RPMI-8226 leukemia = settings: 10 µM unless noted
# OVCAR-8 ovarian = settings: 10 µM unless noted
# OVCAR-5 ovarian = settings: 10 µM unless noted
# SK-OV-3 ovarian = settings: 10 µM unless noted
# EKVX NSCLC = settings: 10 µM unless noted
# TK-10 renal = settings: 10 µM unless noted
# COLO 205 colon = settings: 10 µM
# MOLT-4 leukemia = settings: 10 µM
# T-47D breast = settings: 10 µM unless noted
# MDA-MB-435 melanoma = settings: 10 µM unless noted
# A549/ATCC NSCLC = settings: 10 µM unless noted
SMILES,growth (HOP-92 NSCLC),growth (NCI-H522 lung),growth (HT29 colon),growth (SNB-75 CNS),growth (SNB-19 CNS),growth (UO-31 renal),growth (ACHN renal) [%],growth (CAKI-1 renal),growth (RPMI-8226 leukemia) [%],growth (OVCAR-8 ovarian) [%],growth (OVCAR-5 ovarian) [%],growth (SK-OV-3 ovarian),growth (EKVX NSCLC),growth (TK-10 renal),growth (COLO 205 colon),growth (MOLT-4 leukemia),growth (T-47D breast),growth (MDA-MB-435 melanoma),growth (A549/ATCC NSCLC) [%]
COC(=O)C(=[N+]=[N-])C(=O)OC,82.9%,94%,101%,80.6%,103%,88.3%,94,109%,96.4,101,107,101%,,,,,,,
C[C@@H]1CC[C@@H]2[C@@H]1[C@H](OC(=O)/C=C/C1CCCCC1)[C@]1(C3CCCCC3)C[C@@H](OC(=O)CO)[C@@]2(C)O1,41.6%,46.9%,31.4%,76.9%,85.8%,-44.2% (active),14.9,-21.9% (active),25.3,23,101,69%,78.1%,81.7%,,,,,
CC(=O)[O][Hg][c]1ccccc1,-94.7% (active),-32.8% (active),-47.9% (active),-65.9% (active),-26.6% (active),-94.2% (active),,-69.7% (active),10.1,,,-5.18% (active),-35.7% (active),-94.7% (active),-98.5% (active),-10.9% (active),-42.1% (active),-89.2% (active),
Oc1ccc(O)c2c1C1(Cl)C(Cl)=C(Cl)C2(Cl)C1(Cl)Cl,12%,,66.4%,31.6%,64.9%,,48.2,34.6%,64,74,70.1,66.9%,34.3%,75.4%,72%,54.3%,19.4%,-3.33% (active),46.1
